# Measurements from PubChem BioAssay (NCATS).
# Inconclusive results are not listed. Calls of active or inactive are those of the source. Calls come from the whole dose curve; as a rule, active = well fitted curve in the direction sought with a large enough effect; inconclusive = small, poorly fitted or top-dose-only effect, or another doubt; inactive = no such curve, though single readings can be large; an effect the other way counts as inactive or inconclusive.
# Assay: BET inhibitor-based combinations targeting novel dependencies in MECOM-rearranged (r) AML: MV-4-11 cell line (AID 2202233); note: nearly all actives have a fitted effect of over 45% in size;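 for viability, % of control: plate controls were DMSO for no effect and blank wells for full effect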
# Details: MV-4-11 AML viability, CellTiter-Glo luminescence, 48 h; series mostly up to 46 µM; viability, % of control: at the top concentration
# Outline: (§1)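 Using pin-tool transfer, drugs were added in 11 doses to cells (500/well), incubated 48 hr, and assessed with CellTiter-Glo. Z-AUC is a mean-centring transformation applied separately to each screened line.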
# Potency is the fitted concentration of half-maximal effect.
Structure (SMILES),"viability, % of control",Potency
CCOC(=O)C1=C(N)Oc2ccc(Br)cc2C1C(C#N)C(=O)OCC (centres undefined),96.8% (inactive),–
Cn1cc(-c2ccc3ncc(Cc4ccc5ncccc5c4)n3n2)cn1,–,18.6 µM (active)
Cn1cc(-c2ccncc2)c(-c2ccc(OCc3ccc4ccccc4n3)cc2)n1,–,5.9 µM (active)
Oc1ccc(Nc2nc(-c3ccc(Cl)cc3)cs2)cc1,–,14.8 µM (active)
Cc1ccc(CN2CCNCC2)cc1NC(=O)CNc1ccc(F)c(F)c1,102% (inactive),–
C=CC(=O)Nc1cccc(Nc2nc(Nc3ccc(Oc4ccnc(C(=O)NC)c4)cc3)ncc2F)c1,–,6.61 µM (active)

# Assay: BET inhibitor-based combinations targeting novel dependencies in MECOM-rearranged (r) AML: UCSD-AML1 cell line (AID 2202235); note: nearly all actives have a fitted effect of over 40% in size;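 for viability (% of control): plate controls were DMSO vehicle wells for no effect and blank wells for full effect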
# Details: UCSD-AML1 AML cells viability, CellTiter-Glo, 48 h; series mostly up to 46 µM; viability (% of control): at the top concentration
# Outline: as §1
Structure (SMILES),viability (% of control),Potency
COc1cccc(-c2ccc(NC(=O)C3=C(C(=O)O)CCC3)c(F)c2)c1,109% (inactive),–
Cn1cc(-c2ccc3ncc(Cc4ccc5ncccc5c4)n3n2)cn1,112% (inactive),–
Cn1cc(-c2ccncc2)c(-c2ccc(OCc3ccc4ccccc4n3)cc2)n1,111% (inactive),–
Oc1ccc(Nc2nc(-c3ccc(Cl)cc3)cs2)cc1,–,6.61 µM (active)
Cc1ccc(CN2CCNCC2)cc1NC(=O)CNc1ccc(F)c(F)c1,118% (inactive),–
C=CC(=O)Nc1cccc(Nc2nc(Nc3ccc(Oc4ccnc(C(=O)NC)c4)cc3)ncc2F)c1,–,18.6 µM (active)

# Assay: BET inhibitor-based combinations targeting novel dependencies in MECOM-rearranged (r) AML: AML-191 cell line (AID 2202236; note: nearly all actives have a fitted effect of over 35% in size;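 for viability (% of control): plate controls were vehicle wells for no effect and wells without cells for full effect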)
# Details: AML-191 viability, CellTiter-Glo luminescence, 48 h; series mostly up to 46 µM; viability (% of control): at the top concentration
# Outline: (§2)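 Viability of cells (500 per well) is scored by luminescent CellTiter-Glo at 48 hr post-dosing. Eleven-point titrations are normalized to DMSO and empty controls and reduced to AUC values.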
Structure (SMILES),Potency,viability (% of control)
Cn1cc(-c2ccc3ncc(Cc4ccc5ncccc5c4)n3n2)cn1,13.2 µM (active),–
Oc1ccc(Nc2nc(-c3ccc(Cl)cc3)cs2)cc1,16.6 µM (active),–
Cc1ccc(CN2CCNCC2)cc1NC(=O)CNc1ccc(F)c(F)c1,–,104% (inactive)
C=CC(=O)Nc1cccc(Nc2nc(Nc3ccc(Oc4ccnc(C(=O)NC)c4)cc3)ncc2F)c1,16.6 µM (active),–

# Assay: BET inhibitor-based combinations targeting novel dependencies in MECOM-rearranged (r) AML: AML-194 cell line (AID 2202237; note: nearly all actives have a fitted effect of over 40% in size;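 for viability (% of control): plate controls were vehicle wells for no effect and wells without cells for full effect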)
# Details: AML-194 (MECOM-r AML) viability, CellTiter-Glo, 48 h; series mostly up to 46 µM; viability (% of control): at the top concentration
# Outline: as §2
Structure (SMILES),viability (% of control),Potency
Oc1ccc(Nc2nc(-c3ccc(Cl)cc3)cs2)cc1,100% (inactive),–
Cc1ccc(CN2CCNCC2)cc1NC(=O)CNc1ccc(F)c(F)c1,108% (inactive),–
C=CC(=O)Nc1cccc(Nc2nc(Nc3ccc(Oc4ccnc(C(=O)NC)c4)cc3)ncc2F)c1,–,18.6 µM (active)
